Results on 64 molecules are retold here after PubChem BioAssay AID651820 (National Center for Advancing Translational Sciences (NCATS), 2012).

The campaign covered roughly 340,000 compounds. About 12,000 (3.5%) were called active. A call without a number means that no potency is given here. Another 18% or so got no clear call; they are omitted. The sample holds actives, similar compounds and a random draw of the others, so the mix is not that of the screen. A number with no mark means an inactive call. Calls follow the shape of the dose curve; as a rule, active = well fitted inhibition curve with a large enough effect; inconclusive = small, poorly fitted or top-dose-only effect, or another doubt; inactive = no such curve, though single readings can be large or run the other way.
Potency is read from the fitted curve at half-maximal effect.

The nature of this experiment: qHTS Assay for Inhibitors of Hepatitis C Virus (HCV). The settings on record: Huh7.5.1 HCVcc-Cre infection, luciferase reporter, 44 h; series mostly up to 41.8 µM. The method, boiled down:
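After 44 h co-culture of compound, cells and HCVcc-Cre (~0.5 moi), substrate is added for 15 min at room temperature and luciferase measured over 15 sec. Cells were seeded at 1,000/well and pre-cultured 4 h.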
For orientation: Quantitative high-throughput screening tests each substance at several concentrations.
For the molecule `CCC1(c2ccccc2)NC(=O)N(CC(=O)Nc2ccccc2C(=O)NC2CCCC2)C1=O` (centres undefined), the Potency entry is “inactive”.
On the same count and under the same terms, next, `CCCCCCCCNS(=O)(=O)CCNC1CCCCC1`: “inactive”; `O=C(COC(=O)c1ccc(O)cc1O)c1ccc2c(c1)OCCO2`: “inactive”; `COc1ccc(C(=O)NC2CC(C)(C)Cc3c2cnn3-c2ccccc2C)o1` (centres undefined): “inactive”.
Regarding `COc1ccc(-c2cc(C(=O)NCCCN3CCCC3=O)c3ccccc3n2)cc1OC`, the Potency entry was “inactive”.
Still for that read-out and setting: next, `C=CC1C(OC2OC(CO)C(O)C(O)C2O)OC=C(C(=O)OC)C1CC1CC(=O)CC(CC(=O)CCc2ccc(O)cc2)O1` (centres undefined): “inactive”; `CCc1ccc(Nc2n[n+](-c3ccccc3)c(-c3cccc(Cl)c3Cl)s2)cc1`: 10 µM (active).
`Cc1cc(C(=O)CSc2nc(N)cc(=O)[nH]2)c(C)n1CCc1ccc(Cl)cc1`: the Potency is 11.2 µM (active).
On the same count and under the same terms, next, `Cc1cccc(C(=O)OC(C)C(=O)NC2CCCc3ccccc32)c1O` (centres undefined): “inactive”; `CSCCC(NC(=O)c1ccco1)C(=O)Nc1cc(C)ccn1` (centres undefined): “inactive”.
As to `CN(CCNC(=O)c1cc2c(-c3ccccc3F)nn(C)c2s1)C1CCCCC1`, the Potency is 12.6 µM (active).
On the same count and under the same terms, next, `CSCCC(NC(=O)COc1ccccc1)C(=O)OCc1ccc(Cl)cc1` (centres undefined): “inactive”; `O=C(CSc1ncn[nH]1)Nc1ccc(Br)cc1Br`: “inactive”.
On the same count and under the same terms, next, `CCOC(=O)C1=CN(Cc2ccc(Br)cc2)S(=O)(=O)NC1C` (centres undefined): “inactive”.
Same read-out and setting: next, `Cc1ccc(S(=O)(=O)N2CCN(C(=O)c3cc(S(=O)(=O)N4CCOCC4)ccc3F)CC2)cc1`: “inactive”; `NC(=S)NN=C1CCCC(C(F)(F)F)C1` (centres undefined): “inactive”; `COc1ccc(-c2cc(C(F)(F)F)nc(S(C)(=O)=O)n2)cc1OC`: 10 µM (active).
As for `O=C(CCN1CCCCC1)NCC(=O)Nc1ccc(Br)cc1C(=O)c1ccccc1`, the Potency was 10 µM (active).
On the same count and under the same terms, next, `COc1cccc(C(=O)Nc2ccc(N3CCN(C(=O)c4ccco4)CC3)cc2)c1`: “inactive”; `COc1ccc(C(=O)Nc2ccc(N3CCC(C)CC3)cc2)cc1Br`: “inactive”; `COc1cc(Br)c(-c2sc(Nc3ccccc3)n[n+]2-c2ccccc2)cc1OC`: “inactive”.
Same read-out and setting: next, `O=C(CCN1c2ccccc2Sc2ccccc21)Nc1ccccc1`: 12.6 µM (active); `O=C1Cc2cc(S(=O)(=O)Nc3cccc(F)c3)ccc2N1`: “inactive”.
The same measure, in the same setting: next, `CCCSc1nc(NCc2ccco2)c2c3c(sc2n1)COC(C)(CC)C3` (centres undefined): “inactive”; `CO[C@H]1[C@@H]2C=CO[C@@H](O[C@H]3O[C@@H](CO)[C@H](O)[C@@H](O)[C@@H]3O)[C@@H]2[C@@]2(CO)O[C@@H]12`: “inactive”; `COC(=O)C1=CO[C@@H](O[C@@H]2O[C@H](CO)[C@@H](O)[C@H](O)[C@H]2O)C2C1C[C@H](O)[C@@H]2C` (some centres undefined): 2.51 µM (active).
For the molecule `Cc1ccc(Nc2nnc(SCc3ccccc3)s2)cc1`, the Potency result was “inactive”.
Still for that read-out and setting: next, `Cn1nccc1C(=O)NC1CCCc2c1cnn2-c1ccccc1F` (centres undefined): 0.891 µM (active); `COc1cc(OC)nc(S(C)(=O)=O)n1`: “inactive”.
The same measure, in the same setting: next, `CCCc1cc(=O)[nH]c(SCC(=O)c2cc(C)n(CCC)c2C)n1`: “inactive”; `Cc1cc(=O)[nH]c(SCc2ccc(Cl)cc2)n1`: “inactive”; `CCOC(=O)N1CCN(C(=O)c2cc3c(-c4ccc(Cl)cc4)nn(C)c3s2)CC1`: “inactive”.
Same read-out and setting: next, `CCOC(=O)[C@H]1[C@H]2COc3cc(OC)ccc3[C@@H]2N2C(=O)CN(Cc3ccc(Cl)cc3)C(=O)[C@@]12C`: “inactive”; `CN(CC(=O)NCCc1ccc(S(N)(=O)=O)cc1)CC(=O)Nc1ccc(F)c(F)c1F`: “inactive”.
Take `CC1(C)Cc2c(cnn2-c2cccc(F)c2)C(NC(=O)c2cc[n+]([O-])cc2)C1` (centres undefined): the Potency entry is “inactive”.
On the same count and under the same terms, next, `O=C(CCN1C(=O)c2ccccc2C1=O)Nc1ccncc1`: “inactive”; `Cc1ccc(NC(=O)c2nc[nH]c2C(=O)N2CCCCC2)c(C(=O)c2ccccc2)c1`: “inactive”.
Same read-out and setting: next, `COc1cccc(C(=O)Nc2ccc(N3CCCC3)cc2)c1`: 11.2 µM (active); `CC1CCN(C(=O)CCc2nnc3ccc(NCc4ccco4)nn23)CC1`: “inactive”; `COc1ccc(NC(=O)CCN2CCCC2)c(OC)c1`: “inactive”.
As to `Cc1cccc(C)c1Nc1nnc(SCC(=O)NCCCN2CCCC2=O)s1`, the Potency result was “inactive”.
Regarding `COc1ccc(C)cc1NC(=O)c1cc(-c2ccccc2)nc2c1cnn2C(C)C`, the Potency entry is “inactive”.
The same measure, in the same setting: next, `Cc1cc(C(=O)NC2CCCc3c2cnn3-c2cccc(C)c2C)c(C)o1` (centres undefined): 10 µM (active).
Still for that read-out and setting: next, `CC1CCN(CCC(=O)Nc2ccccc2)CC1`: “inactive”; `Cc1cc(C(=O)NNC(=O)c2ccccc2O)c(C)o1`: “inactive”; `O=S(=O)(Nc1ccc(-n2cnnn2)cc1)c1ccc(Cl)cc1`: “inactive”.
On the same count and under the same terms, next, `CC(C)c1ccc(NC(=S)NNc2ccc(Cl)c(C(=O)O)c2)cc1`: “inactive”; `CCCN(C(=O)COC(=O)CNS(=O)(=O)c1ccc(NC(C)=O)cc1)C1CCS(=O)(=O)C1` (centres undefined): “inactive”.
As for `COc1cccc(C(=O)Nc2c3c(nn2-c2cccc(C)c2C)CS(=O)(=O)C3)c1OC`, the Potency result is “inactive”.
Same read-out and setting: next, `C#CCOCCOCCOCCNc1nc(N2CCN(C(=O)Cn3cc(CCCCN)nn3)CC2)nc(N2CCN(C(=O)[C@H](CCCCN)n3cc(CCC(=O)O)nn3)CC2)n1`: “inactive”.
On the same count and under the same terms, next, `COC(=O)c1cc(Oc2ccc(S(=O)(=O)N3CCOCC3)cc2[N+](=O)[O-])cc(C(=O)OC)c1`: “inactive”; `Fc1ccccc1-c1cc2cc3c(cc2cn1)OCO3`: “inactive”; `COc1ccc(C(=O)NC2CCCc3c2cnn3-c2cccc(C)c2C)c(OC)n1` (centres undefined): 2.24 µM (active).
With `COc1cc(OC)cc(C(=O)NNC(=O)CCOc2ccccc2OC)c1`, the Potency entry was “inactive”.
Still for that read-out and setting: next, `Cc1ccc(C)c(NC(=S)NNC(=O)c2csc(C)c2)c1`: “inactive”; `COCC(C)n1c(SCC(=O)NC2CCCCC2C)nc2ccccc2c1=O` (centres undefined): “inactive”.
On the same count and under the same terms, next, `CN1CCc2c(sc3c2c(NCc2ccco2)nc2nnnn23)C1`: 10 µM (active); `CCOC(=O)C1=CN(Cc2ccc(Br)cc2)S(=O)(=O)N(C)C1C` (centres undefined): “inactive”; `CCOc1ncccc1C(=O)NNC(=O)c1cccc(S(=O)(=O)Nc2ccccc2OC)c1`: “inactive”.
For `C=CCCC(=O)N1C[C@H]2CON(C)[C@H]2C[C@H]1c1cccc(Nc2ccccc2)c1`, the activity change, negative = inhibition was -15.5% [at 8.37 µM].
For the molecule `Cc1ccccc1-n1nc(C)c2cc(C(=O)NC3CC3)sc21`, the Potency entry is “inactive”.
For the molecule `Cc1ccc(C)c(NC(=S)NNC(=S)Nc2ccc(C(C)C)cc2)c1`, the Potency is 5.62 µM (active).
Same read-out and setting: next, `CC(=O)NCC(=O)NC1CCCc2c1cnn2-c1ccccc1F` (centres undefined): “inactive”.
Same read-out and setting: next, `O=C(NCCS(=O)(=O)N1CCN(c2ccc(F)cc2)CC1)c1ccc2c(c1)OCO2`: “inactive”.
